{"source": "PubChem BioAssay (Tox21)", "key": {"[1]": {"molecular_target": "Cytochrome P450 2C9 (Homo sapiens) (UniProt P11712)", "sequence (P11712 whole entry, looked up)": "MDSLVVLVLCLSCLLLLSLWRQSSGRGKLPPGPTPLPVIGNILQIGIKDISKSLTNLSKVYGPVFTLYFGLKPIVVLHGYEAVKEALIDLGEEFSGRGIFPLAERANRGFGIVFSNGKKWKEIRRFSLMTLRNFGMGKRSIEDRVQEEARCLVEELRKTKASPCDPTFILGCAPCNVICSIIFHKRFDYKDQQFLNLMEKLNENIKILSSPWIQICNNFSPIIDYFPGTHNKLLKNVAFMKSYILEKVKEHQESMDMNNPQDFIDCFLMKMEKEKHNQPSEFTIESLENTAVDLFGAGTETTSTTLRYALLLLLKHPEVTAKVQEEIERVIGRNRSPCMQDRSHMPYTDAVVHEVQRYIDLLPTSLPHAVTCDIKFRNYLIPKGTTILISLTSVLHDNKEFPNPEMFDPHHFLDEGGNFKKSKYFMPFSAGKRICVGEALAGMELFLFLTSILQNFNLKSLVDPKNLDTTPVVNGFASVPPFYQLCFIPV", "test": "Cytochrome P450 Family 2 Subfamily C Member 9 (CYP2C9) small molecule antagonists: luciferase reporter qHTS assay (AID 1671198); note: nearly all actives have a fitted effect of over 50% in size; note: potency is the fitted concentration of half-maximal effect", "in_short": "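CYP2C9 activity was measured with a P450-Glo proluciferin substrate. Enzyme–substrate mix was held with compound for 10 min at room temperature, then NADPH regeneration solution was added for 1 h at 37C. Luciferin product was read as luminescence.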"}, "[2]": {"molecular_target": "Cytochrome P450 1A2 (Homo sapiens) (UniProt P05177)", "sequence (P05177 whole entry, looked up)": "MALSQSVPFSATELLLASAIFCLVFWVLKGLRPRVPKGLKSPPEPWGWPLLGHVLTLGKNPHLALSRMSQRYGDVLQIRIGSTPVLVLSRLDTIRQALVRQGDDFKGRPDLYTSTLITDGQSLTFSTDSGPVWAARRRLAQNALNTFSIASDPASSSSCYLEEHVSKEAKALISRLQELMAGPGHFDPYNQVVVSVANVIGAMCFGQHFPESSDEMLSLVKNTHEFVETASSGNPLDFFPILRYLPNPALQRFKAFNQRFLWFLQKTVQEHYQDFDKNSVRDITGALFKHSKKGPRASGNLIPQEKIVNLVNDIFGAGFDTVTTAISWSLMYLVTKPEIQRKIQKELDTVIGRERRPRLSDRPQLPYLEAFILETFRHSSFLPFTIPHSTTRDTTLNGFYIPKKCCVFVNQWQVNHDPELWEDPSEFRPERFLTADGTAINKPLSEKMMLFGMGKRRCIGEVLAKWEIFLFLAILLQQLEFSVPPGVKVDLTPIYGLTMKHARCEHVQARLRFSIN", "test": "Cytochrome P450 Family 1 Subfamily A Member 2 (CYP1A2) small molecule antagonists: luciferase reporter qHTS assay (AID 1671199); note: nearly all actives have a fitted effect of over 50% in size; note: potency is the fitted concentration of half-maximal effect", "in_short": "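P450-Glo CYP1A2, 1536-well qHTS: enzyme/proluciferin substrate + cpd (DMSO), 10 min RT; NADPH regen, 1 h RT; detection reagent, 20 min; luminescence, RLU.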"}, "[3]": {"molecular_target": "Voltage-gated inwardly rectifying potassium channel KCNH2 (Homo sapiens) (UniProt Q12809)", "sequence (Q12809 whole entry, looked up)": "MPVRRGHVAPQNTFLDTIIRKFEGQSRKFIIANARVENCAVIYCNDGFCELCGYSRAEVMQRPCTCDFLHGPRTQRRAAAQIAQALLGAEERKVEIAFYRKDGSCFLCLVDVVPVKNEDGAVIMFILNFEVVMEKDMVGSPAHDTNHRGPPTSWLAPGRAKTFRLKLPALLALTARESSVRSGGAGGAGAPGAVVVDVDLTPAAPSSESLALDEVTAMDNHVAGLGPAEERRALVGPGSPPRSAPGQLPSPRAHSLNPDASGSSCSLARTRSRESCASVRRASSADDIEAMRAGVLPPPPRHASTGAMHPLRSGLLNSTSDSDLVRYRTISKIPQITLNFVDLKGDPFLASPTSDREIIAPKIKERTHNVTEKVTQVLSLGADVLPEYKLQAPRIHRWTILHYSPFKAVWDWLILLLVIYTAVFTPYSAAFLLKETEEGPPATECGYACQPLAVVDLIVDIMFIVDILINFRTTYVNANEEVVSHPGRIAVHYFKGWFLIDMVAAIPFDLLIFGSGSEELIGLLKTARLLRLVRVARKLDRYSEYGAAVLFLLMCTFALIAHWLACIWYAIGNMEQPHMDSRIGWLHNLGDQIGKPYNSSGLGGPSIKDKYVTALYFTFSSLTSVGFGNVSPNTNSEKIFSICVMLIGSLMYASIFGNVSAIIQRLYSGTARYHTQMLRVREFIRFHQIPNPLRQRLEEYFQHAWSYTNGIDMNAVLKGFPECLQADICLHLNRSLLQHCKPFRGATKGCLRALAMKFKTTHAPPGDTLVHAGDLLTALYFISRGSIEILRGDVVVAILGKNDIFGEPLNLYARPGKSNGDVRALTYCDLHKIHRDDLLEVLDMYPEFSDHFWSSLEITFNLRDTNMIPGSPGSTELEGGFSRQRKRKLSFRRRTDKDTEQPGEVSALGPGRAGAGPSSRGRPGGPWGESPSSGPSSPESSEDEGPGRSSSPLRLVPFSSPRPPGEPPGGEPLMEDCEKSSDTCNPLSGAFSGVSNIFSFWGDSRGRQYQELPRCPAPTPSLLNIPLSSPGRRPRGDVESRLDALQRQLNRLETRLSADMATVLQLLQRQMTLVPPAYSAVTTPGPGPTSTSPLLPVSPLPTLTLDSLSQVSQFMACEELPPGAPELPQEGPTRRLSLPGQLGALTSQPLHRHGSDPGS", "test": "Human Ether-a-go-go-Related Gene (hERG) channel small molecule antagonists: fluorescence cell-based qHTS assay (AID 1671200);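 note: hERG-expressing U2OS cells given a thallium stimulus after FluxOR II dye loading; series mostly up to about 77 µM; nearly all actives have a fitted effect of over 50% in size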", "in_short": "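First, 1000 cells per well are seeded and cultured overnight at 37 C. Next, FluxOR II dye is loaded for 1 h at room temperature, protected from light. After 10 more minutes, stimulus is added and fluorescence is read.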"}, "[4]": {"molecular_target": "Cytochrome P450 2C19 (Homo sapiens) (UniProt P33261)", "sequence (P33261 whole entry, looked up)": "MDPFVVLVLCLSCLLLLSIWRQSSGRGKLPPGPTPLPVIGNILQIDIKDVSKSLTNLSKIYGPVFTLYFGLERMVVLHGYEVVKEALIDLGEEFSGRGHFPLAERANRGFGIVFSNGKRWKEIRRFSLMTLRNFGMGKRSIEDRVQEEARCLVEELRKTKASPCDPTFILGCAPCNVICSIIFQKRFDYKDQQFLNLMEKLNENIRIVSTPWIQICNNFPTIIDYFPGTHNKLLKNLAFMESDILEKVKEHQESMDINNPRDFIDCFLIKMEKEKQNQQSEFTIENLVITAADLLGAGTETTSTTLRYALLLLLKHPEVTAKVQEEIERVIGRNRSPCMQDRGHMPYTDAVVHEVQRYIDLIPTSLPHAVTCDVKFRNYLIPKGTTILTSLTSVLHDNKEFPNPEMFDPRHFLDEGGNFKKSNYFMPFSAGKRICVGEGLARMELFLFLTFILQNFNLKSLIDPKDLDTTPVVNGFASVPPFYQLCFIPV", "test": "Cytochrome P450 Family 2 Subfamily C Member 19 (CYP2C19) small molecule antagonists: luciferase reporter qHTS assay (AID 1671197); note: nearly all actives have a fitted effect of over 65% in size; note: potency is the fitted concentration of half-maximal effect", "in_short": "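Luminescent readout of CYP2C19 activity: luciferin product detected 20 min after adding detection reagent. Before that, compound and enzyme-substrate mix preincubated 10 min at room temperature; NADPH-regenerating system started a 1 h, 37C reaction. Ketoconazole as positive control.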"}, "[5]": {"molecular_target": "Cytochrome P450 3A4 (Homo sapiens) (UniProt P08684)", "sequence (P08684 whole entry, looked up)": "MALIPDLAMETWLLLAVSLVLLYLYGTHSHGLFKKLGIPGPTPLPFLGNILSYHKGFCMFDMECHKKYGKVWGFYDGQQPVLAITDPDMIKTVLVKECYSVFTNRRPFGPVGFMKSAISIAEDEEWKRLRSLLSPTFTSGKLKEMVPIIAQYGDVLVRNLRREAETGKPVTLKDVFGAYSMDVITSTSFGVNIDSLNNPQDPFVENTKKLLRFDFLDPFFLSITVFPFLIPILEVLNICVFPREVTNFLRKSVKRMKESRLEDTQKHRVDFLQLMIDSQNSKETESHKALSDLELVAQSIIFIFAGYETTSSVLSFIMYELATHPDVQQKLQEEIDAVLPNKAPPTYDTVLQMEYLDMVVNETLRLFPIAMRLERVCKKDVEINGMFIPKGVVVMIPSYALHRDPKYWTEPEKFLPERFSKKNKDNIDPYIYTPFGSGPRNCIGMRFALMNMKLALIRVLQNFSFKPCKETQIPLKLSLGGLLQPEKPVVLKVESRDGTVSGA", "test": "Cytochrome P450 Family 3 Subfamily A Member 4 (CYP3A4) small molecule antagonists: luciferase reporter qHTS assay (AID 1671201); note: series mostly up to about 120 µM; nearly all actives have a fitted effect of over 50% in size", "in_short": "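Enzyme and proluciferin substrate are mixed with test chemicals for 10 min, then NADPH regeneration system drives turnover for 1 h at room temperature. A detection reagent halts the reaction; luminescence after 20 min gives relative activity.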"}}, "note": "Values joined by “and” are separate entries in the source; they are usually repeats but may differ in a detail not shown here. Identical values can stand only once. Records with an inconclusive call do not appear. Where a call stands in place of a potency, no number is given. Some structures have more than one record in an assay (separate samples or runs), and their calls can disagree. Active and inactive are the calls of the source. Calls come from the whole dose curve; as a rule, active = well fitted curve in the direction sought with a large enough effect in the repeat runs; inconclusive = weak or mixed curves; inactive = no such curve, though single readings can be large; an effect the other way counts as inactive or inconclusive.", "data": [{"molecule": "OCC(CO)(CO)CO", "values": [{"measurement": "Potency", "setting": "[1]", "result": "inactive"}, {"measurement": "Potency", "setting": "[2]", "result": "inactive"}, {"measurement": "Potency", "setting": "[3]", "result": "inactive"}]}, {"molecule": "CC1(C)[C@@H](O[C@H]2O[C@H](C(=O)O)[C@@H](O)[C@H](O)[C@H]2O[C@@H]2O[C@H](C(=O)O)[C@@H](O)[C@H](O)[C@H]2O)CC[C@]2(C)[C@H]3C(=O)C=C4[C@@H]5C[C@@](C)(C(=O)O)CC[C@]5(C)CC[C@@]4(C)[C@]3(C)CC[C@@H]12", "values": [{"measurement": "Potency", "setting": "[4]", "result": "inactive"}, {"measurement": "Potency", "setting": "[1]", "result": "inactive"}, {"measurement": "Potency", "setting": "[2]", "result": "inactive"}, {"measurement": "Potency", "setting": "[3]", "result": "inactive"}, {"measurement": "Potency", "setting": "[5]", "result": "inactive"}]}, {"molecule": "O=C(c1ccccc1)c1ccc(O)c(O)c1O", "values": [{"measurement": "Potency", "setting": "[4]", "result": "80.4 µM (active) and 63.3 µM (active)"}, {"measurement": "Potency", "setting": "[1]", "result": "40.3 µM (active) and 63.3 µM (active)"}, {"measurement": "Potency", "setting": "[3]", "result": "inactive"}, {"measurement": "Potency", "setting": "[5]", "result": "inactive"}]}, {"molecule": "CC(C)c1ccc(C(C)C)cc1", "values": [{"measurement": "Potency", "setting": "[4]", "result": "inactive"}, {"measurement": "Potency", "setting": "[1]", "result": "inactive"}, {"measurement": "Potency", "setting": "[3]", "result": "inactive"}, {"measurement": "Potency", "setting": "[5]", "result": "inactive"}]}, {"molecule": "CCCCCC(C)=O", "values": [{"measurement": "Potency", "setting": "[4]", "result": "81.3 µM (active) and inactive"}, {"measurement": "Potency", "setting": "[1]", "result": "inactive"}, {"measurement": "Potency", "setting": "[2]", "result": "inactive"}, {"measurement": "Potency", "setting": "[3]", "result": "inactive"}, {"measurement": "Potency", "setting": "[5]", "result": "inactive"}]}, {"molecule": "Cc1cc(CC(=O)O)n(C)c1C(=O)c1ccc(Cl)cc1", "values": [{"measurement": "Potency", "setting": "[1]", "result": "inactive"}, {"measurement": "Potency", "setting": "[2]", "result": "inactive"}, {"measurement": "Potency", "setting": "[3]", "result": "inactive"}, {"measurement": "Potency", "setting": "[5]", "result": "inactive"}]}, {"molecule": "CCCCCCCCC(=O)O", "values": [{"measurement": "Potency", "setting": "[1]", "result": "61.3 µM (active) and 79.6 µM (active)"}, {"measurement": "Potency", "setting": "[2]", "result": "38.6 µM (active)"}, {"measurement": "Potency", "setting": "[3]", "result": "inactive"}, {"measurement": "Potency", "setting": "[5]", "result": "inactive"}]}, {"molecule": "COCN(COC)c1nc(N(COC)COC)nc(N(COC)COC)n1", "values": [{"measurement": "Potency", "setting": "[2]", "result": "inactive"}, {"measurement": "Potency", "setting": "[3]", "result": "inactive"}]}, {"molecule": "CC(=O)c1nccs1", "values": [{"measurement": "Potency", "setting": "[1]", "result": "32.8 µM (active) and inactive"}, {"measurement": "Potency", "setting": "[3]", "result": "inactive"}]}, {"molecule": "NC(N)=S", "values": [{"measurement": "Potency", "setting": "[1]", "result": "inactive"}, {"measurement": "Potency", "setting": "[2]", "result": "inactive"}, {"measurement": "Potency", "setting": "[3]", "result": "inactive"}, {"measurement": "Potency", "setting": "[5]", "result": "inactive"}]}, {"molecule": "C=CC(=O)NCOCCCC", "values": [{"measurement": "Potency", "setting": "[1]", "result": "inactive"}, {"measurement": "Potency", "setting": "[2]", "result": "inactive"}, {"measurement": "Potency", "setting": "[3]", "result": "inactive"}, {"measurement": "Potency", "setting": "[5]", "result": "inactive"}]}, {"molecule": "CCOC(=O)c1ccc(O)cc1", "values": [{"measurement": "Potency", "setting": "[3]", "result": "inactive"}]}, {"molecule": "Oc1ccc(Cc2ccccc2O)cc1", "values": [{"measurement": "Potency", "setting": "[2]", "result": "inactive"}, {"measurement": "Potency", "setting": "[3]", "result": "inactive"}, {"measurement": "Potency", "setting": "[5]", "result": "inactive"}]}]}
